Test results: PubChem BioAssay
Values joined by “and” are separate entries in the source; they are usually repeats but may differ in a detail not shown here. Identical values can stand only once. Active and inactive are the calls of the source. Cut-off read from the data, not from the text of the source, unless noted: active = inhibition above about 80%; inactive = the rest.

Columns and labels:
[1] = kinase inhibitors against Plasmodium liver-stage infection, cell-based, known kinase inhibitor set, luminescence, hepatoma host viability (AID 624392; call rule not given here;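 note: infected cells incubated roughly two days before readout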); conditions: Plasmodium liver stage in hepatoma cells, luciferase luminescence, concentration not given here; liver cell % of control: measured here: host liver cell viability; parasite % of control: stronger effect = lower value
[2] = hESC survival regulators, cell-based (AID 493140; call rule not given here;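 note: cells exposed to compounds for four days before counting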); conditions: human embryonic stem cell survival screen; stronger effect = higher value
[3] = liver-stage malaria parasite growth inhibition, primary screen, cell-based, HepG2, luciferase luminescence, HepG2 viability (AID 624349; in the data active = parasite load remaining mostly below about 12%, no sharp cut-off; inactive = mostly above about 10%;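 note: 100% = mean of DMSO negative control wells on the same plate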); conditions: P. berghei liver stage in HepG2, luciferase luminescence, concentration not given here; parasite load remaining: stronger effect = lower value; viability: measured here: HepG2 viability without parasites
[4] = molecular target: NAD(+) hydrolase SARM1 (Homo sapiens) (UniProt Q6SZW1); assay: SARM1 TIR NADase inhibitors, cell lysate, NAD-Glo luminescence (AID 1508614;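 active = compound whose remaining NAD level is above about 45 nM, limit read from the data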;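 note: higher remaining NAD means stronger inhibition of SARM1 NADase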); conditions: SAM-TIR HEK293T lysate NADase, at 1 µM, stronger effect = higher value
NAD(+) hydrolase SARM1 (Homo sapiens), sequence (Q6SZW1 whole entry, looked up, the tested form may be a part): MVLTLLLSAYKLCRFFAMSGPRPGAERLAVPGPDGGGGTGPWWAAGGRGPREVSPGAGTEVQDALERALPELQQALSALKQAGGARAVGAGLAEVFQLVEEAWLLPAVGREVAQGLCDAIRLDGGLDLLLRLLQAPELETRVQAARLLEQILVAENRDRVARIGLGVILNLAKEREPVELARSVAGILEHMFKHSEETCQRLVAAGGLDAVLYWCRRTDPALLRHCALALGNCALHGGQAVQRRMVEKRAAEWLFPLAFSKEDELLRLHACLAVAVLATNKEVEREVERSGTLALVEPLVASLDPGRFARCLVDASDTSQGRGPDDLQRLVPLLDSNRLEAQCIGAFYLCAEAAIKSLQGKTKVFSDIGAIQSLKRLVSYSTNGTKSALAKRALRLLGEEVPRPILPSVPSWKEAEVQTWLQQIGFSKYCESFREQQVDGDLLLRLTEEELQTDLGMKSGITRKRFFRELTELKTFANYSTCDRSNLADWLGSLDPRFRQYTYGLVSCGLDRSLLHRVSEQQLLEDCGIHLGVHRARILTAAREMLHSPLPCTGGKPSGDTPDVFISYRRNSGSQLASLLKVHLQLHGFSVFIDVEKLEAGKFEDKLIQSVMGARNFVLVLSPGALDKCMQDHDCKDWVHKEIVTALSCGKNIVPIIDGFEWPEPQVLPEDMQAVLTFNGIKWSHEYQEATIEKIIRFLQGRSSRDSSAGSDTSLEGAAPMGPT

[5] = molecular target: Mitogen-activated protein kinase 7 (Homo sapiens) (UniProt Q13164); assay: ERK5 transactivation activators in reporter cells, primary screen, cell-based, HTS (AID 1508626;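 active = luciferase signal above three times the same-plate solvent-only control wells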;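 note: luciferase driven by Gal4-ERK5 fusion binding five Gal4 sites before minimal TATA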); conditions: HeLa Gal4-ERK5 transactivation, 18 h, at 5 µM, stronger effect = higher value
Mitogen-activated protein kinase 7 (Homo sapiens), sequence (Q13164 whole entry, looked up, the tested form may be a part): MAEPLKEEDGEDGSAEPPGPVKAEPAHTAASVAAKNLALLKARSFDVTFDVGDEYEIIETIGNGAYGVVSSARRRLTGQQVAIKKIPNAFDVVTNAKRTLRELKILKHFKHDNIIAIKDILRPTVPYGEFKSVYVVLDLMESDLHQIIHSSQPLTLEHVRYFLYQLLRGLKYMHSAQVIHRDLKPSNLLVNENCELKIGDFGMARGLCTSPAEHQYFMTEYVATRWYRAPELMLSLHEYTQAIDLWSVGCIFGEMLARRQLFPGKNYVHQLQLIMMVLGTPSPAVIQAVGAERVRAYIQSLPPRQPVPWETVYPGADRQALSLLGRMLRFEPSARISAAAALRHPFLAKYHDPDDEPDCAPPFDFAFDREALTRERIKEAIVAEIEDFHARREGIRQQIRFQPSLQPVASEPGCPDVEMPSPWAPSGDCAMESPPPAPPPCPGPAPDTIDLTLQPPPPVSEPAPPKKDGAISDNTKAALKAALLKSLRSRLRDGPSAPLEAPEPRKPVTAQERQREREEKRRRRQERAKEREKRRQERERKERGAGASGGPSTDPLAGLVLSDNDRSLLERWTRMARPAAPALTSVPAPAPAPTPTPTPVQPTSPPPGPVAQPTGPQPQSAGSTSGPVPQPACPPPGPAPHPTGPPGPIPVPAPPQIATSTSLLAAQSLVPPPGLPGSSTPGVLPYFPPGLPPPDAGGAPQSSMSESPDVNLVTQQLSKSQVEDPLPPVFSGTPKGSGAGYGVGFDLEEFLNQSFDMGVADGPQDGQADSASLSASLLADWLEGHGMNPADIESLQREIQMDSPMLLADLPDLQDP

[6] = viability rescue of complex I mutant cybrids, primary screen, cell-based, galactose medium, ATP luminescence (AID 1645843;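 active = z-score of at least 1.8 in each of two replicates, scored against plate mean and spread of sample wells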;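 note: positive z means more ATP and so rescue of galactose-driven cybrid death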); conditions: complex I mutant cybrid cells, 72 h, stronger effect = higher value
[7] = circadian clock period modulators, cell-based, LOPAC library, luminescence reporter (AID 2774; call rule not given here;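 note: values are relative to mean of DMSO wells on each plate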); conditions: circadian reporter cells, at 7 µM, actives lie on both sides
[8] = system: Hepatitis C virus NS3 helicase; assay: HCV NS3 helicase inhibitors, primary screen, biochemical, fluorescence polarization, LOPAC1280 library (AID 687035; in the data active = inhibition above about 37%); conditions: Purified HCV NS3 helicase, Cy5-dT15 ssDNA binding fluorescence polarization; stronger effect = higher value; concentration not given here
[9] = Cy5 fluorescence quenching or enhancement artefacts, artefact control for HCV NS3 helicase inhibitor project, biochemical, LOPAC1280 (AID 687037; call rule not given here); conditions: Cy5-DNA-NS3h complex fluorescence interference counterscreen
[10] = phospholipid biosynthesis inhibitors in animal cells, primary screen, cell-based, LOPAC library, screen 4 (AID 1347384; call rule not given here); conditions: phospholipid biosynthesis inhibition screen, at 10 µM
[11] = LFS_MB_1R medulloblastoma cell growth inhibition, synergistic combos for chromothripsis tumors, cisplatin or BGB combos (AID 1671452); conditions: LFS_MB_1R medulloblastoma cells, stronger effect = higher value;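 note: cells exposed for 96 hours before readout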
[12] = CRL2098 osteosarcoma cell growth inhibition, synergistic combos for chromothripsis tumors, BGB or cisplatin IC20 combos (AID 1671454); conditions: CRL2098 osteosarcoma cells, drug combinations, stronger effect = higher value;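 note: cells exposed for 96 h before readout; 0% = vehicle DMSO and 100% = killing by high DMSO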
[13] = HD-MB03 medulloblastoma cell growth inhibition, synergistic combos for chromothripsis tumors, BGB or cisplatin IC20 combos (AID 1671455; in the data active = inhibition above about 83%;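 note: 0% = vehicle DMSO and 100% = high DMSO as cytotoxic control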); conditions: HD-MB03 medulloblastoma cells, stronger effect = higher value
[14] = UWB1.289 ovarian carcinoma cell growth inhibition, synergistic combos for chromothripsis tumors, BGB or cisplatin combos (AID 1671456); conditions: UWB1.289 ovarian carcinoma cells, stronger effect = higher value;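 note: cells exposed to compound for four days; 0% = vehicle DMSO and 100% = killing by high DMSO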
[15] = LFS_MB_2R medulloblastoma cell growth inhibition, synergistic combos for chromothripsis tumors, cisplatin combos (AID 1671457); conditions: LFS_MB_2R medulloblastoma cells, stronger effect = higher value;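 note: cells exposed to compound for four days before readout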
[16] = UWB1.289_BRCA1 ovarian cancer growth, cell-based, BGB or cisplatin combinations (AID 1671459); conditions: UWB1.289 BRCA1 ovarian carcinoma, drug combinations, stronger effect = higher value
[17] = human astrocyte viability loss, single and combined drugs, cytotoxicity control for chromothriptic childhood tumor combination screen, cell-based, BGB or cisplatin IC20 combos (AID 1671460); conditions: Human astrocytes, drug combinations, stronger effect = higher value;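 note: cells exposed to compounds for 96 hours before viability readout; 0% = vehicle and 100% = killing control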
[18] = growth inhibition of CRL1545 osteosarcoma cells, cell-based, cisplatin and BGB IC20 combos (AID 1671464); conditions: stronger effect = higher value;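 note: cells exposed to compound for 96 hours before readout; 0% = vehicle DMSO and 100% = high DMSO killing control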
[19] = measured here: combination with BGB IC40, at 0.05 µM
[20] = measured here: combination with cisplatin, at 0.5 µM
[21] = measured here: combination with cisplatin, at 5 µM
[22] = measured here: combination with BGB at IC20, at 0.5 µM
[23] = measured here: combination with cisplatin at IC20, at 0.5 µM
[24] = measured here: combo with BGB at IC20, at 0.5 µM
[25] = measured here: combo with cisplatin at IC20, at 0.5 µM
[26] = measured here: inhibition with BGB combination, at 0.05 µM
[27] = measured here: inhibition with cisplatin combination, at 0.05 µM
[28] = BGB combination, concentration series, at 5 µM
[29] = cisplatin combination, concentration series, at 5 µM
[30] = measured here: combo with BGB IC20, at 0.5 µM
[31] = measured here: combo with cisplatin IC20, at 0.5 µM
[32] = measured here: with BGB IC20 combination, at 0.5 µM
[33] = measured here: with cisplatin IC20 combination, at 0.5 µM

SMILES: Cn1c(=O)n(-c2ccc(C(C)(C)C#N)cc2)c2c3cc(-c4cnc5ccccc5c4)ccc3ncc21
- liver cell % of control [1]: 79.1% and 72.9%
- parasite % of control [1]: 288% (inactive) and 494% (inactive) and 6.49% (inactive)

SMILES: COc1nccc(-c2c(-c3ccc(F)cc3)ncn2C2CCNCC2)n1
- liver cell % of control [1]: 89.2% and 92.3% and 100%
- parasite % of control [1]: 45.1% (inactive) and 35% (inactive) and 41.5% (inactive)

SMILES: Cc1nc(N)ncc1-c1nc(N2CCOCC2)c2sc(C(C)(C)O)cc2n1
- liver cell % of control [1]: 78.4% and 78.6% and 93.7%
- parasite % of control [1]: 406% (inactive) and 544% (inactive) and 660% (inactive)

SMILES: CO[C@H]1/C=C/O[C@@]2(C)Oc3c(C)c(O)c4c(O)c(c(/C=N/N5CCN(C)CC5)c(O)c4c3C2=O)NC(=O)/C(C)=C\C=C\[C@H](C)[C@H](O)[C@@H](C)[C@@H](O)[C@@H](C)[C@H](OC(C)=O)[C@@H]1C
- survival [2]: 9.5 (inactive)
- parasite load remaining [3]: 95.1% (inactive) and 71.6% (inactive) and 41.3% (inactive)
- viability [3]: 99.1% and 71.9% and 96.5%
- remaining NAD [4]: 10 nM (inactive)
- luciferase signal [5]: 44 AU (inactive)
- z-score [6]: 1.12 (inactive)

SMILES: Clc1ccc2c(N3CCN(CCCN4CCN(c5ccnc6cc(Cl)ccc56)CC4)CC3)ccnc2c1
- z-score [6]: -0.6 (inactive)

SMILES: COc1ccccc1N1CCN(CCN(C(=O)C2CCCCC2)c2ccccn2)CC1
- period change [7]: -0.085 h (inactive)
- inhibition [8]: -3% (inactive)
- fluorescence ratio (interference) [9]: 1 (inactive)
- outcome [10]: inactive
- z-score [6]: -1.04 (inactive)

SMILES: Cc1ccc(C(=O)Nc2cccc(C(F)(F)F)c2)cc1-c1ccc2nc(NCCN3CCOCC3)ncc2c1
- liver cell % of control [1]: 51.5% and 76.3% and 85.2%
- parasite % of control [1]: 60.4% (inactive) and 252% (inactive) and 87.5% (inactive)

SMILES: CCCCc1nc2cc(/C=C/C(=O)NO)ccc2n1CCN(CC)CC
- inhibition ([11]; at 0.5 µM): 31% (inactive)
- inhibition [11, 19]: -30.9%
- inhibition [11, 20]: 45.7%
- inhibition [11, 21]: 97.5%
- inhibition ([12]; at 0.5 µM): -2.27% (inactive)
- inhibition [12, 22]: -16.1%
- inhibition [12, 23]: 1.66%
- inhibition ([13]; at 0.5 µM): 93.3% (active)
- inhibition [13, 24]: 95.7%
- inhibition [13, 25]: 99.3%
- inhibition ([14]; at 0.5 µM): 46.9% (inactive)
- inhibition [14, 26]: 11.6%
- inhibition [14, 27]: 0.198%
- inhibition ([15]; at 0.5 µM): 26.1% (inactive)
- inhibition [15, 20]: 56.5%
- inhibition [15, 21]: 98.1%
- inhibition [16, 28]: 115%
- inhibition ([16]; at 0.5 µM): 51.5% (inactive)
- inhibition [16, 29]: 127%
- inhibition ([17]; at 0.5 µM): 41.3% (inactive)
- inhibition [17, 30]: 44.4%
- inhibition [17, 31]: 26%
- inhibition ([18]; at 0.5 µM): 81.5% (active)
- inhibition [18, 32]: 67.7%
- inhibition [18, 33]: 88.2%
- inhibition ([18]; single agent, at 0.05 µM): -14.8%
- inhibition ([18]; single agent, at 5 µM): 93.1%

SMILES: C[Se]CCC(N)C(=O)O (stereo not drawn)
- remaining NAD [4]: 10 nM (inactive)

SMILES: O=C(CCCCCCNC(=O)c1cnc(N(c2ccccc2)c2ccccc2)nc1)NO
- inhibition ([11]; at 0.5 µM): -2.12% (inactive) and -15.9% (inactive)
- inhibition [11, 19]: -29.1% and -24.9%
- inhibition [11, 20]: 6.1% and -31.8%
- inhibition [11, 21]: 84.8% and 59.4%
- inhibition ([12]; at 0.5 µM): -71.5% (inactive) and -77.4% (inactive)
- inhibition [12, 22]: -57.1% and -110%
- inhibition [12, 23]: -110% and -74.1%
- inhibition ([13]; at 0.5 µM): 1.23% (inactive) and -11.6% (inactive)
- inhibition [13, 24]: -8.85% and -13.2%
- inhibition [13, 25]: 14.2% and -7.98%
- inhibition ([14]; at 0.5 µM): 1.59% (inactive) and 9.83% (inactive)
- inhibition [14, 26]: -25.2% and -41.7%
- inhibition [14, 27]: -17.6% and -12.7%
- inhibition ([15]; at 0.5 µM): -17.5% (inactive) and -17% (inactive)
- inhibition [15, 20]: -3.75% and -9.43%
- inhibition [15, 21]: 74.7% and 60.9%
- inhibition [16, 28]: 47.7% and 28.3%
- inhibition ([16]; at 0.5 µM): 1.98% (inactive) and -9.53% (inactive)
- inhibition [16, 29]: 66.1% and 58.6%
- inhibition ([17]; at 0.5 µM): -18.3% (inactive) and 0.04% (inactive)
- inhibition [17, 30]: -21.3% and 12.4%
- inhibition [17, 31]: -18.3% and -8.91%
- inhibition ([18]; at 0.5 µM): -14% (inactive) and -9.25% (inactive)
- inhibition [18, 32]: -11% and -28.2%
- inhibition [18, 33]: -17.4% and -1.39%
- inhibition ([18]; single agent, at 0.05 µM): -31.8% and -21.9%
- inhibition ([18]; single agent, at 5 µM): 89.1% and 74.4%

SMILES: c1cc(OCCN2CCCCC2)cc(-c2n[nH]c3ccc(-c4ncn[nH]4)cc23)c1
- liver cell % of control [1]: 77.7% and 82.4% and 94%
- parasite % of control [1]: 63.2% (inactive) and 149% (inactive) and 87% (inactive)

SMILES: CC[C@H](/C=C/[C@@H](C)[C@H]1CC[C@H]2[C@@H]3CC=C4C[C@@H](O)CC[C@]4(C)[C@H]3CC[C@]12C)C(C)C
- luciferase signal [5]: 52 AU (inactive)
